Assay [1] can be described thus: qHTS assay for small molecules that induce genotoxicity in human embryonic kidney cells expressing luciferase-tagged ATAD5 (AID 651632). Also: nearly all actives have a fitted effect of over 15% in size. Also: potency is read from the fitted curve at half-maximal effect. The conditions noted are these: HEK293T ATAD5-luciferase induction, 16 h; series mostly up to 83.3 µM. The method, boiled down:
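Test compounds were delivered by pin tool onto HEK293T reporter cells (2,000/well) expressing ATAD5 fused to luciferase. After 16 hr at 37C, 5% CO2, Amplite was added for 30 min at room temperature and luminescence was measured.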
For orientation: Quantitative high-throughput screening tests each substance at several concentrations.

Assay [2] is described as follows: qHTS assay for small molecules that induce genotoxicity in human embryonic kidney cells expressing luciferase-tagged ATAD5 - cell viability (AID 651634; calls by dose curve; also: nearly all actives have a fitted effect of over 25% in size; also: potency is read from the fitted curve at half-maximal effect). The conditions noted are these: HEK293T ATAD5-luc cells viability, CellTiter-Fluor, 15.5 h; series mostly up to 83.3 µM. The method, boiled down: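 Quantitative high-throughput format. HEK293T cells expressing ATAD5 fused to luciferase were plated at 2,000 cells/well and treated 15.5 hr with compound versus DMSO. Viability was determined by fluorescent live-cell protease substrate, 30 min at 37C.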

Assay [3] is described as follows: qHTS assay for small molecule disruptors of the mitochondrial membrane potential - cell viability (AID 720634; calls by dose curve; also: nearly all actives have a fitted effect of over 20% in size; also: potency is read from the fitted curve at half-maximal effect). The following applies: HepG2 viability, ATP luminescence (CellTiter-Glo), 1 h; series mostly up to 83.2 µM. The method, boiled down: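 Same-well counter-screen: following the MMP dye addition, CellTiter-Glo was added to 1 hr compound-treated HepG2 cells and luminescence read after 30 min at room temperature.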

The nature of assay [4]: qHTS assay for small molecule disruptors of the mitochondrial membrane potential (AID 720635). Also: potency is read from the fitted curve at half-maximal effect. The conditions noted are these: HepG2 mitochondrial membrane potential, Mito-MPS dye ratio; series mostly up to 83.2 µM. The method, boiled down: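 HepG2 cells (2,000/well) attached overnight at 37C, then took compound for 1 hr at 37C, 5% CO2. Mito-MPS dye was added for 30 min; fluorescence was read at 490/535 nm (monomers) and 540/590 nm (aggregates).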

Assay [5] can be described thus: qHTS assay to test for compound auto fluorescence at 590 nm (red) in HepG2 cells (AID 720674). The conditions noted are these: HepG2 autofluorescence, red 540/590 nm, 1 h; series mostly up to 91.3 µM. The method, boiled down:
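Rose Bengal sodium served as the red fluorophore standard. HepG2 monolayers (overnight attachment, MEM with 10% FBS) were exposed to test compounds for 1 hr at 37 C and read at Ex 540/Em 590 nm.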

Assay [6] is described as follows: qHTS assay to test for compound auto fluorescence at 535 nm (green) in HepG2 cells (AID 720675). Also: potency is read from the fitted curve at half-maximal effect. The following applies: green autofluorescence 485/535 nm, 1 h; series mostly up to 91.3 µM.
Assay [7] in a line: qHTS assay to test for compound auto fluorescence at 460 nm (blue) in HEK293 cells (AID 720678). The conditions noted are these: blue autofluorescence 405/460 nm; series mostly up to 91.3 µM. The method, boiled down:
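HEK293 cells (2,000 per well, medium with 10% dialyzed FBS) attached for 4-5 hr at 37C, then received compound and stood overnight at 37C, 5% CO2. Blue fluorescence was read at Ex/Em 405/460 nm and expressed relative to triamterene.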

The nature of assay [8]: qHTS assay to test for compound auto fluorescence at 590 nm (red) in HEK293 cells (AID 720679). The following applies: red autofluorescence 540/590 nm; series mostly up to 91.3 µM. The method, boiled down: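 HEK293 cells (2,000/well, medium with 10% dialyzed FBS) attached for 4-5 hr at 37C, received 23 nL compound and were incubated overnight at 37C, 5% CO2. Red fluorescence was then read at 540/590nm Ex/Em, referenced to Rose Bengal sodium.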

Assay [9] can be described thus: qHTS assay for small molecule agonists of the p53 signaling pathway - cell viability (AID 651633; calls by dose curve; also: nearly all actives have a fitted effect of over 30% in size; also: potency is read from the fitted curve at half-maximal effect). The conditions noted are these: p53RE-bla HCT-116 viability, ATP luminescence, 16 h; series mostly up to 83.3 µM. The method, boiled down: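 p53RE-bla cells, seeded at 4,000 per well and rested 5 h at 37 C/5% CO2, received compounds in DMSO for 16 h at 37 C. CellTiter-Glo was then added, and luminescence was read after 30 min at room temperature to gauge cytotoxicity.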

Structures are written as SMILES. Where “and” joins values, the source holds several entries; their conditions need not be identical. Identical values can stand only once. Records with an inconclusive call do not appear. Some structures have more than one record in an assay (separate samples or runs), and their calls can disagree. Calls of active or inactive are those of the source. Unless noted, calls follow the shape of the dose curve; as a rule, active = well fitted curve in the direction sought with a large enough effect in the repeat runs; inconclusive = weak or mixed curves; inactive = no such curve, though single readings can be large; an effect the other way counts as inactive or inconclusive.

For `N[C@@H]1CONC1=O`, the Potency result in assay [1], in assay [2], in assay [3], in [4], in assay [6] and in assay [7] was “inactive” each time. Moreover, the compound was classed as inactive in [5] and in assay [8].

Consider `O=C(Oc1ccccc1)c1ccccc1O`, for which the Potency result in [1], in assay [2], in assay [3], in [6] and in [7] was “inactive” each time. Also, the Potency entry in assay [4] was “inactive and 54.5 µM (active)”. In addition, the compound was called inactive in assay [5] and in assay [8].

Take `CCOc1ccc2c(c1)C(C)=CC(C)(C)N2`: the Potency result in assay [1], in [2], in [3], in assay [4] and in assay [6] was “inactive” each time. In addition, the compound was called inactive in assay [5] and in [8].

With `Clc1ccc2c(c1)C(N1CCNCC1)=Nc1ccccc1O2`, the Potency result in assay [1], in assay [2], in [3], in [6] and in [7] was “inactive” throughout. In addition, the compound was called inactive in assay [5] and in [8].

As for `CC(C)CCCCCCc1ccc(O)cc1`, the Potency result in assay [1], in [6] and in [7] was “inactive” throughout. The Potency in assay [9] is 62.2 µM (active); in assay [3], 6.22 µM (active) and 61.1 µM (active); in assay [4], 5.31 µM (active) and 1.56 µM (active) and 5.45 µM (active). Also, the outcome in assay [5] and in [8] was inactive.

`CC(=O)O[C@]1(C(C)=O)CC[C@H]2[C@@H]3C[C@H](C)C4=CC(=O)CC[C@]4(C)[C@H]3CC[C@@]21C`: the Potency result in assay [1], in [9], in assay [2], in assay [6] and in assay [7] was “inactive” throughout. In addition, the call in assay [5] and in [8] was inactive.

For the compound `CCN(CC)CCOc1ccc(/C(=C(\Cl)c2ccccc2)c2ccccc2)cc1`, the Potency entry in assay [2], in [3] and in [6] was “inactive” in each case. The result in assay [5] and in [8] was inactive.

As to `Nc1nc(=S)c2[nH]cnc2[nH]1`, the Potency entry in assay [1], in [4], in [6] and in assay [7] was “inactive” in each case. The call in [5] and in [8] was inactive.

`O=C1OC2(c3ccc(O)cc3Oc3cc(O)ccc32)c2ccccc21`: the Potency entry in [1], in assay [3] and in assay [7] was “inactive” throughout. The Potency in assay [4] was 84.1 nM (active) and 61.1 nM (active); in assay [6], 3.16 µM (active) and 2.51 µM (active) and 3.98 µM (active). For the same compound, the outcome in assay [5] and in [8] was inactive.

For `CCCCCCCCCCCC[N+](C)(C)C`, the Potency entry in [1], in assay [2], in assay [3], in [6] and in [7] was “inactive” in each case. In assay [4], the Potency was 61.1 µM (active). The outcome in [5] and in [8] was inactive.

In the case of `O=C1CC2(CCCC2)CC(=O)N1CCCCN1CCN(c2ncccn2)CC1`, the Potency result in [1], in assay [2], in [3], in assay [6] and in assay [7] was “inactive” throughout. Further, the Potency entry in assay [4] was “inactive and 30.6 µM (active)”. The compound was classed as inactive in assay [5] and in [8].

Consider `CCCCN(CCO)CCCC`, for which the Potency entry in assay [1], in [9], in assay [2] and in [6] was “inactive” each time. The outcome in assay [5] and in assay [8] was inactive.

In the case of `CC(C)CCOCc1ccccc1`, the Potency entry in [1], in assay [2], in [3], in assay [6] and in [7] was “inactive” in each case. Besides, the outcome in assay [5] and in [8] was inactive.

On to `CCN(CC)C(=S)SSC(=S)N(CC)CC`, for which the Potency was 11.9 µM (active) and 61.1 µM (active) and 13.7 µM (active) in assay [1]; 7.7 µM (active) and 7.02 µM (active) in assay [4]. Moreover, the Potency entry in [3] and in [6] was “inactive” throughout. Further, the compound was called inactive in assay [5] and in [8].

On to `COc1ccc(CCN(C)CCCC(C#N)(c2ccc(OC)c(OC)c2)C(C)C)cc1OC` (stereo unspecified), for which the Potency result in assay [1], in assay [2] and in assay [6] was “inactive” throughout. The compound was called inactive in [5] and in [8].

On to `CC(COc1ccccc1)N(CCCl)Cc1ccccc1` (stereo unspecified), for which the Potency result in [2] and in [6] was “inactive” in each case. Also, the Potency entry in assay [4] is “inactive and 43.7 µM (active) and 43.3 µM (active)”. Further, the outcome in [5] and in [8] was inactive.

Consider `NNCCc1ccccc1`, for which the Potency entry in [1], in assay [2], in assay [4], in [6] and in assay [7] was “inactive” each time. In addition, the call in assay [5] and in assay [8] was inactive.

`CCCOC(=O)c1cc(O)c(O)c(O)c1`: the Potency result in assay [1], in [2], in assay [3], in [6] and in [7] was “inactive” in each case. In [4], the Potency was 23.7 µM (active) and 48.3 µM (active) and 48.6 µM (active). Further, the result in assay [5] and in assay [8] was inactive.

In the case of `CCCCCC(=O)O[C@]1(C(C)=O)CC[C@H]2[C@@H]3CCC4=CC(=O)CC[C@]4(C)[C@H]3CC[C@@]21C`, the Potency entry in assay [1], in [2], in [3], in assay [6] and in assay [7] was “inactive” each time. The Potency in assay [4] was 11.9 µM (active) and 15.2 µM (active). Moreover, the outcome in assay [5] and in assay [8] was inactive.

Turning to `O=C(Nc1ccccc1SSc1ccccc1NC(=O)c1ccccc1)c1ccccc1`, the Potency entry in assay [1], in [9] and in assay [6] was “inactive” in each case. Also, in [4], the Potency was 7.74 µM (active) and 15.4 µM (active). Moreover, the result in assay [5] and in [8] was inactive.

On to `CN(C)c1ccc(C(=C2C=CC(=[N+](C)C)C=C2)c2ccccc2)cc1`, for which the Potency result in assay [1] and in assay [6] was “inactive” each time. For the same compound, the Potency was 23.7 µM (active) and 273 nM (active) in [9]; “inactive and 17.2 µM (active)” in [3]; 29.8 µM (active) and 77 nM (active) in [4]. Also, the compound was called inactive in assay [5] and in assay [8].

Consider `O=C1NCC2(CCN(CCc3ccccc3)CC2)O1`, for which the Potency entry in [1], in assay [2], in assay [3], in assay [6] and in assay [7] was “inactive” each time. The call in [5] and in [8] was inactive.

Take `CC(N)=O`: the Potency result in [1], in assay [2], in assay [3], in [4], in assay [6] and in assay [7] was “inactive” throughout. Further, the outcome in [5] and in [8] was inactive.

Regarding `Nc1ccc(O)cc1`, the Potency was 26.6 µM (active) and 30.6 µM (active) and 31.8 µM (active) in [9]; 31.8 µM (active) in assay [3]; 841 nM (active) and 3.06 µM (active) and 897 nM (active) in assay [4]. Moreover, the compound was classed as inactive in [5] and in assay [8]. For the same compound, the Potency result in assay [6] and in [7] was “inactive” in each case.

`Cc1cc(OCCOCC[N+](C)(C)Cc2ccccc2)ccc1C(C)(C)CC(C)(C)C`: the Potency result in assay [1] and in [6] was “inactive” each time. Further, the Potency in assay [2] was 9.63 µM (active); in [3], 12.1 µM (active); in assay [4], 16.8 µM (active) and 3.05 µM (active). Further, the compound was called inactive in [5] and in assay [8].

Regarding `CC(C)(C)c1ccc(O)c(C(C)(C)C)c1`, the Potency entry in assay [1], in [6] and in assay [7] was “inactive” throughout. Also, the Potency is 24.2 µM (active) in [3]; 2.72 µM (active) and 3.06 µM (active) in [4]. The compound was classed as inactive in [5] and in assay [8].

Regarding `O=C(O[C@@H]1Cc2c(O)cc(O)cc2O[C@@H]1c1cc(O)c(O)c(O)c1)c1cc(O)c(O)c(O)c1`, the Potency result in [1], in [6] and in assay [7] was “inactive” in each case. For the same compound, the Potency in assay [4] is 27.4 µM (active). Further, the compound was classed as inactive in assay [5] and in [8].
